Tests used:
Format in all cases: functional
Plasmodium falciparum [1] = experiment: GSK_TCMDC: Inhibition of Plasmodium falciparum 3D7 in whole red blood cells, using parasite LDH activity as an index of growth. Test compounds present at 2uM
Plasmodium falciparum [2] = experiment: GSK_TCMDC: Inhibition of Plasmodium falciparum Dd2 in whole red blood cells, using parasite LDH activity as an index of growth. Test compounds present at 2uM
HepG2 = experiment: GSK_TCMDC: Percent inhibition of human HepG2 cell line. Test compounds present at 10uM.

Structure (SMILES) | Inhibition (Plasmodium falciparum [1]) [%] | Inhibition (Plasmodium falciparum [2]) [%] | Inhibition (HepG2) [%]
NC(=O)c1cccc(CN2Cc3ccccc3OC3(CCN(Cc4c[nH]c5cnccc45)CC3)C2)c1.O=C(O)C(F)(F)F | 94 | 2 | 9
Cc1ncccc1-c1cccc2c(NC(=O)Nc3ccc4nccc(N5CCN(C)CC5)c4c3)cccc12.Cl | 100 | 96 | 19
COc1ccc(C2CC(=O)C3=C(C2)NC(C)=C(C(=O)OC(C)C)C3c2c(F)cccc2Cl)cc1OC (stereo not given) | 93 | 81 | 0
O=C(/C=C/c1ccc(C(F)(F)F)cc1)NCCCCCN1CCN(C(=O)Nc2ccc(F)c(Cl)c2)CC1 | 89 | 0 | 35
Cc1ccccc1NC(=O)C1CSCN1C(=O)OCc1ccccc1 (stereo not given) | 91 | 0 | 8
CS(=O)(=O)NCCCNCc1ccc(-c2cccc(-c3nc4cc(F)ccc4[nH]3)c2)cc1.O=C(O)C(F)(F)F | 98 | 1 | 15
COc1ccc2nccc(NCC3(O)CCN(CC(O)c4ccc5c(c4)NC(=O)CS5)CC3)c2n1.Cl (stereo not given) | 100 | 3 | 3
O=C1c2ccccc2-n2c1nc1ccccc1c2=O [TRYPTANTHRIN] | 93 | 80 | 9
O=C(/C=C/c1ccc(Cl)c(Cl)c1)NCCCCCN1CCN(C(=O)Nc2ccc(OC(F)F)cc2)CC1 | 99 | 0 | 20
O=C(O)C(F)(F)F.O=C1CCCN1CCCNCc1cccc(-c2cccc(-c3nc4cc(C(F)(F)F)ccc4[nH]3)c2)c1 | 100 | 90 | 28
